# Reference: publication PMC4336329 (PLoS ONE, 2015)
# Hit rate of the full screen: of about 310,000 compounds, about 14,000 (4.5%) showed an effect of 50% or more. Effects have a minus sign here. The full list was thinned out, with strong results kept by preference.
# Target: human ether-à-go-go-related gene (hERG) potassium channel (human, UniProt Q12809)
# Test: primary screen, population patch clamp on CHO cells stably expressing hERG; higher = less effect of the substance
# 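Also: peak tail current of the secondary pulse compared with the same well before compound.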
# Sequence of human ether-à-go-go-related gene (hERG) potassium channel (Q12809 whole entry, looked up): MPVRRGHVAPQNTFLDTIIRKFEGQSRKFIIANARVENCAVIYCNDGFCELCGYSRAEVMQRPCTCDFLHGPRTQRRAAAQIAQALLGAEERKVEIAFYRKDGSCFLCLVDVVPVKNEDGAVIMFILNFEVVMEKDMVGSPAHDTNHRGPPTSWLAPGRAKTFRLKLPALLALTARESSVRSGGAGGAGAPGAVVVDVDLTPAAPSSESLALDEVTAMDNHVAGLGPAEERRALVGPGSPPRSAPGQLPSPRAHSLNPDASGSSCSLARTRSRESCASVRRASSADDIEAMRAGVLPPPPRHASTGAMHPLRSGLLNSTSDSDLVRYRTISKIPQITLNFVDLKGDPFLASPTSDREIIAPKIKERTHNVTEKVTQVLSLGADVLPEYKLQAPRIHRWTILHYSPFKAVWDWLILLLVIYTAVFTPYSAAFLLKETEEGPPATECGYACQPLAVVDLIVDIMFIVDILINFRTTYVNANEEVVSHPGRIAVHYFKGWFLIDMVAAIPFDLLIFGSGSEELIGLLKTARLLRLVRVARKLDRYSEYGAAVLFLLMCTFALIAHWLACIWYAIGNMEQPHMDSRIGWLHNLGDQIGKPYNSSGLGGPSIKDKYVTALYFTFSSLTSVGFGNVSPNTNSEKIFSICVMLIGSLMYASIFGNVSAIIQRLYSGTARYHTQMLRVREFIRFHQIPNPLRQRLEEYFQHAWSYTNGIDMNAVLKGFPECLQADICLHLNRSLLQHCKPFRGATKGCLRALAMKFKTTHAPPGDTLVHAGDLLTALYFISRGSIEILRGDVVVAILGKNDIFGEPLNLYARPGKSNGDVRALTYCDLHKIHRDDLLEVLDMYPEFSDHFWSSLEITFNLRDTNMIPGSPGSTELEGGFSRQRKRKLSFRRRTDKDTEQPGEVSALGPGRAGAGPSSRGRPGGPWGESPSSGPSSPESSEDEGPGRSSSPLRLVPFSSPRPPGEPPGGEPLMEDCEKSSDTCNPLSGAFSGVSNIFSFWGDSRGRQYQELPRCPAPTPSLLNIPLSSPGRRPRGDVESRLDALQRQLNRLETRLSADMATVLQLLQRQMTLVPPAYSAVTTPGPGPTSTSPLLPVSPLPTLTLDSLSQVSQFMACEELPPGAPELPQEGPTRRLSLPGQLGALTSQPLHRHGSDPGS
row,Compound,"hERG current change (%, negative = inhibition) at 10uM [%]"
1,OC1CCCN(Cc2ccc3ccc4cccc5ccc2c3c45)C1 (stereo not shown),-4.79
2,CCOC(=O)C1CCN(Cc2ccc(Cl)c(Cl)c2)CC1,-5.6
3,COc1ccc(CN(C(=O)c2ccco2)C2CC(C)N(C)CC2C)cc1 (stereo not shown),-53.4
4,O=C(CSc1ccccc1)Nc1cc(Cl)ccc1Oc1ccccc1,-9.05
5,CCOC(=O)N1CCC(N2Cc3cccc(C(=O)NCc4ccccc4OC)c3C2=O)CC1,-71.2
6,NS(=O)(=O)c1ccc(CCNc2nc3c(-c4cccc(F)c4)nnn3c3ccccc23)cc1,21.5
7,Cc1ccc(S(=O)(=O)c2cc3c(=O)n4ccccc4nc3n(CCCN3CCOCC3)c2=N)cc1C,-36.8
8,CCCn1c(N)c(C(=O)CN(C)CC(=O)Nc2ccccc2CC)c(=O)[nH]c1=O,-42
9,Cc1ccc2nc(-c3ccncc3)c(NC3CCCC3)n2c1,-54.2
10,O=C(CON=C1c2ccccc2-c2ccccc21)NC12CC3CC(CC(C3)C1)C2,-7.23
11,CCn1c(SCC(=O)NCCc2ccccc2)nnc1-c1cccs1,-27.6
12,CC1CCCCC1NC(=O)c1ccc(S(=O)(=O)NCC2CCCO2)cc1 (stereo not shown),-10.7
13,Cc1ccc2c(c1)cc(CN(Cc1ccc3c(c1)OCO3)C(=O)c1cnccn1)c1nnnn12,-45.7
14,Cc1nc2ncnn2c(N2CCCC(C(=O)Nc3ccccc3Br)C2)c1C (stereo not shown),-60.2
15,COc1ccccc1NC(=O)N1CCN(c2ncccn2)CC1,6.96
16,Cc1nc2ncnn2c(C)c1CCC(=O)NCc1ccco1,-6.62
17,C=CCn1c(SCc2cccc(F)c2)nc2cc(C(=O)N3CCC(C(N)=O)CC3)ccc2c1=O,-34.7
18,O=C(C1CC1)N1CCc2cc(Br)cc(S(=O)(=O)NCc3ccco3)c21,-41
19,O=C(COc1ccccc1)N1CCN(c2ccccc2)CC1,-3.1
20,CC(C)c1ccc(NC(=O)[C@@H](C)NC(=O)[C@@H]2Cc3ccccc3CN2)cc1,-29.2
21,COc1cc2cc(C(c3nnnn3Cc3ccc(F)cc3)N3CCCCCC3)c(=O)[nH]c2cc1OC (stereo not shown),-74

row,Compound,"hERG current change (%, negative = inhibition) at 10uM [%]"
1,CCOC(=O)C1(C)NC(c2ccco2)C2C(=O)N(c3ccc(C)cc3)C(=O)C21 (stereo not shown),11.3
2,COC(=O)c1nn(-c2ccccc2)c(Cl)c1/C=N/OCc1ccc(Cl)cc1Cl,20.6
3,CCN(CC)C(=O)c1cc2c(=O)n3cccc(C)c3nc2s1,15.5
4,COc1ccc(CCN=c2c([N+](=O)[O-])nn(-c3cccc(C)c3)n2O)cc1OC,-34.1
5,COc1cc2c(cc1OC)CN(CCC(C)c1ccc(Cl)cc1)CC2.O=C(O)/C=C\C(=O)O (stereo not shown),-72.1
6,CN(C)S(=O)(=O)N1CCN(CC(=O)Nc2ccc(Br)cc2)CC1,-49.4
7,Cc1cc(Cn2nnnc2-c2ccncc2)cc(C)c1O,6.54
8,Cc1ccc(OCCCCN2CCC(C)CC2)c(Br)c1.O=C(O)C(=O)O,-63.1
9,CCCCOc1ccc(NC(=O)CN2CCN(Cc3ccccc3)CC2)cc1,-49.4
10,OC1CCN(Cc2ccc3ccccc3c2)CC1,13.4
11,O=[N+]([O-])c1cccc(Cl)c1NCCNS(=O)(=O)c1ccccc1,-15.2
12,Cc1cccc(-c2nn(-c3ccccc3)cc2C(=O)NCC(c2cccs2)N2CCOCC2)c1 (stereo not shown),-4.33
13,COc1ccc(Br)cc1CN1CCN(CCO)CC1,-0.9
14,CCCc1c(O)nc(SCC(=O)NCc2ccco2)[nH]c1=O,27
15,Cn1c(CN2CCCC2)nc2cc(NC(=O)C3CCCCC3)ccc21,-4.77
16,O=C(NCCN1CCOCC1)c1ccc(CSc2nc3ccncc3n2Cc2ccc(F)cc2)cc1,-8.35
17,CC(C)NC(=O)CN1C(=O)NC(CCc2ccccc2)C1=O (stereo not shown),5.75
18,O=C(O)c1cccc(N2C(=O)Nc3ccccc3N2O)c1,10.2
19,O=[N+]([O-])c1cc(S(=O)(=O)/N=C(/c2ccccc2)N2CCOCC2)ccc1Cl,-23.9
20,Cc1c(NC(=O)/C(C#N)=C/c2ccc(-c3ccc(Cl)cc3)o2)c(=O)n(-c2ccccc2)n1C,-41.5
21,O=C(O)[C@H]1CCCN1S(=O)(=O)c1cccc2cccnc12,0.132

row,Compound,"hERG current change (%, negative = inhibition) at 10uM [%]"
1,N/C(Cc1ccc([N+](=O)[O-])cc1)=N\OC(=O)c1ccccc1F,-35.6
2,O=C1c2ccccc2N2C(=O)c3ccccc3C2N1Cc1ccccc1 (stereo not shown),-57.9
3,CCN(CC)S(=O)(=O)c1ccc(C(=O)OCC(=O)Nc2sc3c(c2C#N)CCCCC3)cc1,8.12
4,CC(CCc1ccccc1)NC(=O)CN1CCN(Cc2ccc(Cl)cc2)C1=O (stereo not shown),-53.2
5,C=CCn1c(SCC(=O)Nc2ccc(OC)cc2)nnc1-c1cnccn1,-23.1
6,COc1ccc(NC(=O)N2CCCC2C(=O)NCC2CCCCC2)cc1 (stereo not shown),0.904
7,CC(C)Oc1ccc(C(CC(=O)O)c2ccc(F)cc2)cc1 (stereo not shown),6.58
8,CCOc1ccc(C(=O)CCC(=O)Nc2ncccc2O)cc1,5.51
9,CCOc1ccccc1CN1CCN(CCCn2cccn2)CC1CCO (stereo not shown),-57.4
10,COC(=O)c1ccc(C)c(NC(=O)C(CCSC)NC(=O)c2cc(OC)c(OC)c(OC)c2)c1 (stereo not shown),13.6
11,CCN1CC(CNCc2cn(-c3ccc(OC)cc3)nc2-c2ccccc2Cl)CC1=O (stereo not shown),-24.4
12,Cc1ccc(NC(=S)NC2CC3CCCC(C2)N3Cc2cccs2)cc1 (stereo not shown),-56.5
13,COc1ccc(-c2cc(N3CCCC3)n3ncnc3n2)cc1,-64.5
14,Br.CCCCCCCC1CC(CSC(=N)N)OC1=O (stereo not shown),-44.2
15,Cc1cc(N/N=C/c2ccc(O)cc2)c2cccc(C)c2n1,-51.6
16,COCCn1nnnc1C(c1ccccc1OC)N1CCN(C(=O)c2ccco2)CC1 (stereo not shown),-16.1
17,COc1ccc2c(CC(=O)OCC(=O)c3ccc(F)cc3)coc2c1,6.5
18,CCC(C)[C@H](NC(=O)OC(C)(C)C)C(=O)N/N=C/c1ccc2cc(OC)ccc2n1 (stereo partly shown),-13.7
19,O=C(NN1CC(C(=O)OCc2ccc(Br)cc2)CC1=O)c1ccccc1 (stereo not shown),-21.2
